The whole screen tested about 220,000 compounds, of which about 970 (0.44%) were called active. No stated cut-off is given here; in the data, active means activation above about 27%; inactive means the rest. Shown is part of a subset that was picked to be rich in actives.
Target: Neuropeptide Y receptor type 2 (Homo sapiens) (UniProt P49146)
Assay: human Y2 receptor positive modulation or activation – cell-based, primary screen (AID 1359);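 further: cells stimulated with NPY near EC25 plus isoproterenol at EC100; 0% = vehicle plus submaximal agonist and 100% = vehicle plus saturating agonist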
Settings: cells expressing NPY-Y2, potentiator/agonist read-out; at 3.6 µM; stronger effect = higher value

Sequence of Neuropeptide Y receptor type 2 (Homo sapiens) (P49146 whole entry, looked up): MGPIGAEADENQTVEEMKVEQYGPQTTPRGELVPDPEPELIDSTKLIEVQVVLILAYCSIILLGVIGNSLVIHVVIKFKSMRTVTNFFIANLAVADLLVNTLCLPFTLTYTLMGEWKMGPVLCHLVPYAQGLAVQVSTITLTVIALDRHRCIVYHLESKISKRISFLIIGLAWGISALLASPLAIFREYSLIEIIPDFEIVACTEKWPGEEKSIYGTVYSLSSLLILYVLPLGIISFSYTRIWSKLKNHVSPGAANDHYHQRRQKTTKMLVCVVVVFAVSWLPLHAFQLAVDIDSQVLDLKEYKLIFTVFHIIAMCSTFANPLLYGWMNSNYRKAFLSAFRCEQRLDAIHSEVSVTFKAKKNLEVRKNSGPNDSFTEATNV

SMILES	activation
COc1cc([N+](=O)[O-])ccc1NC(=S)N1CCN(c2ccccn2)CC1	-7.19% (inactive)
COc1ccc2nc(NC(=O)NC3CCCCC3)sc2c1	42.1% (active)
CCOC(=O)/C(=C\c1ccc([N+](=O)[O-])cc1)C(=O)c1cc(C(C)=O)c(Nc2ccccc2)s1	-2.39% (inactive)
COc1ccc(NC(=O)c2cn(-c3ccccc3)nc2SC)cc1	-16% (inactive)
NC(=O)C1(N2CCCCC2)CCN(C(=S)Nc2ccc(Cl)cc2)CC1	4.89% (inactive)
CN(C)c1ccc(CNC23CN4CN(CN(C4)C2)C3)cc1	8.96% (inactive)
O=C1CCCC(O)=C1N=Nc1ccc(S(=O)(=O)N2CCOCC2)cc1	4.38% (inactive)
C=Cn1c(C(=O)O)ccc1-c1ccc(OC)cc1	-9.57% (inactive)
CCCCCCCC1(C)NC(=O)N(CC(=O)Nc2cc(C)on2)C1=O (stereo not drawn)	8.45% (inactive)
CS(=O)(=O)NCc1ccc(C(=O)NCc2ccccc2)cc1	10.7% (inactive)
Cc1cc(C(=O)N/N=C/c2ccc(O)c([N+](=O)[O-])c2)c(C)n1-c1ccc(F)cc1	3.14% (inactive)
C/C(=N\NC(=O)C(N)=O)c1ccc2c(c1)OCCO2	-7.65% (inactive)
CCOC(=O)c1sc2nc(C)[nH]c(=O)c2c1C	-3.44% (inactive)
N/C(=N\S(=O)(=O)c1cc(C(F)(F)F)cc(C(F)(F)F)c1)c1cccs1	46% (active)
C[n+]1ccc(/C=C/c2c[nH]c3ccccc23)cc1	3.07% (inactive)
CC(C)OCCCNC(=S)N1CCC(C(=O)c2ccc3c(c2)OCCO3)CC1	-6.61% (inactive)
O=c1c2c3c(sc2n(CCN2CCCC2)c(=O)n1Cc1ccccc1)CCCCC3	-17.9% (inactive)
CN(C)CCNC(CC(=O)Nc1ccc(Cl)c(Cl)c1)C(=O)O (stereo not drawn)	4.29% (inactive)
N#C/C(=C\N1CCOCC1)S(=O)(=O)c1ccc(Cl)cc1	8.91% (inactive)
Cc1cccn2c(CN(C)C3CCCc4ccccc43)c(C(=O)N3CCOCC3)nc12 (stereo not drawn)	-13.5% (inactive)
CCOC(=O)CSc1nccc(N(C)C)c1C#N	-3.41% (inactive)
COc1ccc2c(c1)c1ncn(Cc3ccccn3)c(=O)c1n2C	-3.5% (inactive)
Cc1noc(COc2ccccc2OCc2onc(C)c2Cl)c1Cl	0.6% (inactive)
CCOC(=O)c1c(C)nn(-c2ncccc2NC(=O)CCC(=O)O)c1C	2.97% (inactive)

SMILES	activation
O=C(COC(=O)c1ccc[nH]c1=O)Nc1ccc2c(c1)OC(F)(F)O2	-11.7% (inactive)
Cc1ccc(S(=O)(=O)N(Cc2ccc(Cl)cc2)c2ccccc2C(=O)NCc2cccnc2)cc1	-13.3% (inactive)
O=C(CCn1nnc2ccccc2c1=O)N[C@@H](Cc1c[nH]c2ccccc12)C(=O)O	13.2% (inactive)
CCOc1ccc(NC(=O)c2ccccc2NS(C)(=O)=O)cc1	2.32% (inactive)
Cc1c(S(=O)(=O)NCc2ccccc2)c(=O)n(C)c(=O)n1C	-20.2% (inactive)
Cc1cccc(NC(=O)C(C)N2C(=O)C3C4CC(C(Br)C4Br)C3C2=O)c1 (stereo not drawn)	33.6% (active)
CC1CCc2sc(C(=O)N/N=C/C3CCCCC3)cc2C1 (stereo not drawn)	4.14% (inactive)
CCOC(=O)Cc1cc(=O)[nH]c(/N=C(\N)Nc2ccc(OC)cc2)n1	-5.89% (inactive)
CC1CN(/C=C/C(=O)C(F)(F)F)CC(C)O1 (stereo not drawn)	-5.05% (inactive)
CN(C)S(=O)(=O)c1ccc(NC(=O)COC(=O)c2n[nH]c3ccccc23)cc1	32.2% (active)
COc1ccc(Cc2n[nH]c(=S)n2NC(=O)Nc2ccc(C)cc2)cc1	7.41% (inactive)
CN(C)S(=O)(=O)c1ccc(NC(=O)COC(=O)Cn2[nH]c(=O)c3ccccc3c2=O)cc1	-2.17% (inactive)
COc1ccc2c(-c3ccccc3)cc(SCC(=O)N(C)C3CCS(=O)(=O)C3)nc2c1 (stereo not drawn)	6.98% (inactive)
c1cnc(NC2C3CC4CC(C3)CC2C4)nc1 (stereo not drawn)	2.83% (inactive)
CCCCc1cc2c(s1)CCCC/C2=N/O	5.62% (inactive)
O=C(CN1CCN(Cc2ccccc2)CC1)NC(c1ccccc1)c1ccccc1	-14% (inactive)
O=C(Nc1ccc(Cl)cn1)c1ccc2c(c1)OCCO2	-8.32% (inactive)
Cc1cccc(C)c1NC(=O)C(c1ccccc1)N1CC(=O)Nc2ccccc21 (stereo not drawn)	-1.44% (inactive)
C#CCOCCOCCOCCNc1nc(N2CCN(C(=O)[C@H](CCCCN)n3cc([C@@H](N)C(C)CC)nn3)CC2)nc(N2CCN(C(=O)[C@H](Cc3ccc(O)cc3)n3cc([C@@H](N)C(C)CC)nn3)CC2)n1 (stereo partly drawn)	104% (active)
CCOC(=O)C(Sc1ncc(C#N)c(N)n1)C(C)C (stereo not drawn)	41.9% (active)
O=C(Nc1cccc(S(=O)(=O)Nc2ccc(Cl)cc2)c1)c1ccc2c(c1)OCCO2	35% (active)
COc1cc(NC(=O)c2ccccc2NS(=O)(=O)c2ccc(Cl)s2)cc(OC)c1	44% (active)
O=C(N1CCCCC1)N1CCN(C(=O)N2CCCCC2)CC1	-11.1% (inactive)
O=C(CC(O)(C(F)(F)F)C(F)(F)F)Nc1ccc(Cl)c(Cl)c1	52.9% (active)

SMILES	activation
COc1ccc(CC(=O)NCc2nnc(SCC(=O)Nc3ncc(C)s3)n2C)cc1	-1.91% (inactive)
CCN(C(=O)COC(=O)c1cc(S(=O)(=O)N2CCc3ccccc32)ccc1OC)C1CCS(=O)(=O)C1 (stereo not drawn)	-3.32% (inactive)
CCOC(=O)c1[nH]ncc1CN1CCCC(C(=O)c2ccc(OC)cc2C)C1 (stereo not drawn)	3.33% (inactive)
CC(C)(C)OC(=O)N/N=C/c1ccc(C(=O)O)cc1	10% (inactive)
COc1cccc(CNn2cn[nH]c2=S)c1OCc1ccccc1	2.42% (inactive)
COc1ccc(C(=O)C2CCCN(Cc3cccn3-c3ccccn3)C2)c(C)c1 (stereo not drawn)	89.8% (active)
NC(=O)C1(N2CCCCC2)CCN(C(=O)c2ccc(C#Cc3ccccc3)o2)CC1	66.2% (active)
CC(CCc1ccccc1)NCC(O)c1cccc([N+](=O)[O-])c1 (stereo not drawn)	87.1% (active)
CCO[C@H]1OC(C(=O)N2CCN(Cc3ccccc3)CC2)=C[C@@H](c2cn(C(C)=O)c3ccccc23)[C@@H]1CCCO	-8.85% (inactive)
COc1ccc2[nH]c(=S)cc(C)c2c1	-28% (inactive)
CCC(=O)N1CCC(C(N)=O)(N2CCCCC2)CC1	-10.4% (inactive)
COC(=O)c1ccc(NC(=O)c2ccccc2NS(=O)(=O)c2ccccc2)cc1	34.4% (active)
COc1ccc2[nH]c3ccc(OC)cc3c2c1	65.6% (active)
O=[N+]([O-])c1cccc(C2=NCCS2)c1	5.16% (inactive)
O=C(Cn1cnc2ccccc2c1=O)NCC1COc2ccccc2O1 (stereo not drawn)	4.37% (inactive)
CCOc1cc(/C=N/NC(=O)OC)ccc1OCCSc1ccc(Cl)cc1	3.6% (inactive)
Cc1ccc(S(=O)(=O)N2CCN(C(=O)COC(=O)c3c(C)noc3C)CC2)c(C)c1	-1.02% (inactive)
COC(=O)c1cc(N2CCNCC2)nc2ccccc12	17% (inactive)
CC(C)(O)C#Cc1ccc(C(=O)N2CCC(C(N)=O)(N3CCCCC3)CC2)cc1	14.8% (inactive)
O=C(CCC(=O)NNc1nc2ccccc2c2nc(-c3ccccc3)nn12)NCCCN1CCCC1=O	-1.14% (inactive)
Oc1c(Br)cc(/C=N/NC(=S)NCC2CCCO2)cc1Br (stereo not drawn)	5.85% (inactive)
NC(=O)CCC(NS(=O)(=O)c1ccc(Cl)cc1)C(=O)NCc1ccccc1Cl (stereo not drawn)	10% (inactive)
O=C(CSc1ncnc2scc(-c3ccccc3)c12)NCc1ccc2c(c1)OCO2	-18.5% (inactive)
COc1ccc(C)cc1NC(=O)Nc1ccccc1SC	-22.3% (inactive)

SMILES	activation
O=C(COC(=O)c1n[nH]c2ccccc12)NCc1ccccc1	-3.06% (inactive)
CC(CO)NCC12CC3CC(CC(C3)C1)C2 (stereo not drawn)	2.65% (inactive)
COCC1CCCN(Cc2nc(-c3ccc4c(c3)OCO4)no2)C1 (stereo not drawn)	-10.6% (inactive)
Cc1cccc(C)c1NC(=O)C1(C)c2cccc[n+]2CC(=O)N1Cc1cccs1 (stereo not drawn)	-2.7% (inactive)
C/C(=N/NC(=O)c1ccn(C)n1)c1ccncc1	9.5% (inactive)
Cc1nn(CCOc2ccc(Br)cc2)c(C)c1[N+](=O)[O-]	14.5% (inactive)
COC(=O)c1ccccc1NC(=O)c1ccccc1NS(C)(=O)=O	-6.98% (inactive)
CSCC(=O)N1CCCC(C(=O)c2cc(F)ccc2F)C1 (stereo not drawn)	0.81% (inactive)
O=C(NC(Nc1nc2ccc([N+](=O)[O-])cc2s1)(C(F)(F)F)C(F)(F)F)c1ccccc1	61.7% (active)
OCCNCc1cccc(OCc2ccccc2Cl)c1	-2.33% (inactive)
C#CCOCCOCCOCCNc1nc(N2CCN(C(=O)C(Cc3ccc(O)cc3)n3cc(C(N)CC(C)C)nn3)CC2)nc(N2CCN(C(=O)C(Cc3ccc(O)cc3)n3cc(C(N)C(C)CC)nn3)CC2)n1 (stereo not drawn)	-7.8% (inactive)
O=C(Nc1nncs1)c1ccccc1NS(=O)(=O)c1cccs1	-3.36% (inactive)
COc1cccc2sc(N(CCCN(C)C)C(=O)C(c3ccccc3)c3ccccc3)nc12	95.6% (active)
COc1ccc(CN2CCN(Cc3cn(C)nc3-c3ccccc3)CC2CCO)c(C)c1C (stereo not drawn)	-18% (inactive)
COC(=O)c1ccc(CSc2nncn2N)cc1	2.75% (inactive)
COc1ccc(N2C(=O)C(CC(=O)Nc3ccc(F)cc3)N(CCc3cccs3)C2=O)cc1 (stereo not drawn)	4.57% (inactive)
O=C1CC(Sc2ncn[nH]2)C(=O)N1c1ccccc1 (stereo not drawn)	-10.2% (inactive)
Cc1ccc(-c2c[n+](=O)c3c(n2[O-])CCC3)cc1	-8.75% (inactive)
COc1ccc2nc(NC(=O)c3ccc(Br)s3)sc2c1	11.8% (inactive)
CCOC(=O)N1CCN(C(=O)Cn2cnc3ccccc3c2=O)CC1	2.69% (inactive)
CCc1c(C)sc(NC(=O)c2cccs2)c1C(N)=O	18% (inactive)
